PfHsp40 rescue: rescue of PfHsp40-mediated yeast toxicity; growth rescue, % at 12.5 µM; 340,000 compounds, 0.68% hits; AID 504582; S. cerevisiae expressing PfHsp40, growth rescue, ATP luminescence; in the data active means growth rescue above about 28%, passing the limit was not always enough; inconclusive means no clear call, values can overlap the other calls;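 further: yeast W303a lacking pdr1 and pdr3 grown in galactose medium; growth measured after three days at 30 °C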
MazEF act: increases E. coli MazEF RNase cleavage of RNA | FAM/BHQ RNA-DNA oligo cleavage fluorescence, 5 h | 350,000 compounds, 0.32% hits | activation, % at 20 µM | P0AE70 | AID 504720; in the data active means activation above about 50%
Target sequence (P0AE70 whole entry, looked up): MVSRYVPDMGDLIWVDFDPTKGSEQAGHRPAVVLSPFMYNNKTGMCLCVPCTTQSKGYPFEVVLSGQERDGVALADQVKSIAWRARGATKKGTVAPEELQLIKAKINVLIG
BioA inh: blocks M. tuberculosis BioA enzyme activity; 360,000 compounds, 0.096% hits; inhibition, % at 9.99 µM; AID 602481; purified M. tuberculosis BioA enzyme, plate reader; in the data active means inhibition above about 40%; inconclusive means no clear call, values can overlap the other calls
BJeLR viability: kills HRASV12-expressing BJeLR cells | BJeLR (HRASV12) viability, CellTiter-Glo ATP luminescence, 48 h | 300,000 compounds, 0.17% hits | inhibition, % (test concentration not listed); in the data active means inhibition above about 50%; inconclusive means no clear call, values can overlap the other calls
SARS 3CLpro inh: SARS-CoV 3CLpro protease inhibition | P0C6X7 | recombinant SARS-CoV 3CLpro, quenched FRET peptide cleavage | inhibition, % at 6 µM | 290,000 compounds, 0.14% hits | AID 1706; in the data active means inhibition above about 12%
Y pestis TopoI: inhibitors of Yersinia pestis topoisomerase I; activity, % at 10 µM; 360,000 compounds, 0.064% hits; Y. pestis Topo-I cleavage product accumulation, plate reader; AID 504884; in the data active means activity above about 50%, passing the limit was not always enough; inconclusive means no clear call, values can overlap the other calls
Active calls of the source: *; i = inactive; ? = inconclusive; . = no result shown; + = active, no number. In the library only some 1.1% were active in any assay of this set; here they are far more common.

SMILES | PfHsp40 rescue | MazEF act | BioA inh | BJeLR viability | SARS 3CLpro inh | Y pestis TopoI
COCC(=O)N(C)C[C@@H]1Oc2cc(C#C[C@H](C)O)ccc2S(=O)(=O)N([C@H](C)CO)C[C@H]1C | . | . | -5 | . | . | .
CN1c2ccc(-c3cccc(F)c3)cc2[C@H]2[C@H](CCN2C(=O)C2CCOCC2)[C@@H]1CO | . | . | 38 | . | . | .
O=C(C[C@@H]1C[C@@H]2c3cc(NC(=O)Nc4ccccc4)ccc3O[C@@H]2[C@@H](CO)O1)NCc1cccnc1 | . | . | 0 | . | . | .
C[C@@H]1CN([C@H](C)CO)C(=O)c2cc(C#CC3CCCCC3)cnc2O[C@@H]1CN(C)C(=O)Cc1ccccn1 | . | . | 3 | . | . | .
COc1ccc([N+](=O)[O-])c(S(=O)(=O)c2ccccc2)n1 | . | -1 | 3 | 4 | 0 | -6
CC1CCC(=NNS(=O)(=O)c2ccc([N+](=O)[O-])cc2)CC1 (stereo not drawn) | -1 | 110* | . | . | . | -5
Oc1c(N=Nc2ccccn2)ccc2ccccc12 | ? | 3 | . | 61* | -1 | -2
CCCNC(=O)C[C@H]1C[C@H]2c3cc(NC(=O)CN(C)C)ccc3O[C@H]2[C@@H](CO)O1 | . | . | -2 | . | . | .
CN(C)S(=O)(=O)c1cccc(NC(=O)COC(=O)c2ccc([N+](=O)[O-])o2)c1 | -1 | 6 | . | 6 | 1 | -2
CN(C)C(=O)C[C@@H]1C[C@H]2c3cc(NS(=O)(=O)c4ccc(F)cc4)ccc3O[C@H]2[C@@H](CO)O1 | . | . | 0 | . | . | .
Cc1ccc(-c2nc(C#N)c(NCCc3ccccn3)o2)cc1 | 0 | 2 | -1 | 10 | -4 | 1
COc1cc(OC)c(C(=O)Nc2ccc(C(=O)c3ccccc3)cc2)cc1OC | 154* | 4 | 0 | 5 | -12 | 41
Cc1ccc(C(=O)N2C(=O)C(c3ccccc3)Oc3ccccc32)cc1 (stereo not drawn) | 110* | -10 | . | 8 | 1 | 1
CC(=O)/C=C(\C)Nc1ccccc1O | 43* | -1 | 1 | -1 | -2 | 1
COc1ccc(CNC(=O)CN(C)S(=O)(=O)c2ccc(Cl)cc2)cc1 | 1 | 0 | -1 | 0 | 3 | 6
COc1ccc(-c2csc(Nc3ccccc3)n2)cc1 | 57* | -8 | . | 3 | 6 | -24
C[C@@H]1CN([C@@H](C)CO)C(=O)c2cc(-c3ccc(C#N)cc3)cnc2O[C@H]1CN(C)C(=O)Nc1ccccc1 | . | . | 1 | . | . | .
CCOC(=O)c1c(-c2ccccc2)oc2ccc(O)cc12 | 318* | 8 | 0 | -13 | 2 | -4
O=Cc1c(OCc2ccccc2)ccc2ccccc12 | 100* | 14 | 5 | 3 | 0 | 24
c1ccn(-c2ccc(-c3ccn[nH]3)cc2)c1 | -1 | + | . | 4 | 2 | 17
CCCOc1ccc(CSCCNC(=S)Nc2ccccc2)cc1 | 216* | -8 | . | -4 | 5 | 32
COC(=O)C1=C(C)N(C)C(C)=C(C(=O)OC)C1c1ccccn1 | 0 | 94* | 0 | 9 | -3 | 2
C[C@@H](NC(=O)C[C@H]1C[C@@H]2c3cc(NC(=O)NC4CCCC4)ccc3O[C@@H]2[C@@H](CO)O1)c1ccccc1 | . | . | -3 | . | . | .
N#Cc1ccc(-c2cccs2)nc1SCc1cccnc1 | . | 1 | 1 | 51* | 1 | 14
COc1ccc(C2c3c(-c4ccccc4O)n[nH]c3C(=O)N2Cc2ccco2)cc1OC (stereo not drawn) | 0 | 7 | . | -3 | -2 | -1
SMILES | PfHsp40 rescue | MazEF act | BioA inh | BJeLR viability | SARS 3CLpro inh | Y pestis TopoI
c1ccc(Nc2nc(-c3ccccn3)cs2)cc1 | 317* | 7 | 3 | 2 | -4 | 2
Cc1cccc(S(=O)(=O)N2CC[C@@H]3[C@@H](CO)Nc4ccc(C#Cc5ccc(F)cc5)cc4[C@@H]32)c1 | . | . | 0 | . | . | .
COc1ccccc1N1CCN(Cc2ccc(O)c3ncccc23)CC1 | 0 | 0 | -3 | 16 | -1 | 6
O=C(Cc1n[nH]c(=O)c2ccccc12)OCC(=O)c1ccc(F)cc1 | 0 | 8 | -1 | -1 | . | -2
Cc1ccc(C(=O)NC(=S)NNC(=O)c2ccccc2)cc1 | 39* | -8 | 0 | -5 | 3 | -4
COc1cc2c(c(OC)c1OC)-c1ccc(O)cc1C(NC(C)=O)CC2 (stereo not drawn) | -2 | -14 | 1 | . | . | 0
O=C1c2cccc(Cl)c2C(=O)c2c1cccc2N1CCCC1 | 381* | -3 | -1 | 4 | 5 | 4
COc1ccc(OC)c(Nc2nc(N)nc(CCl)n2)c1 | 0 | 8 | 1 | 121* | 0 | 4

Screens from PubChem.
